Compound activity from PubChem BioAssay.
miR122 inh = miR-122 sensor activation; Huh7 psiCHECK-miR122 Renilla luciferase sensor, 48 h; activation, % at 12.5 µM; actives 0.14% (n = 340,000); AID 623901;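 active = mean activation of 30% or more, with every replicate also reaching 30%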;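 also: 0% = median of neutral control wells and 100% = median of positive control wells; higher luciferase signal means stronger suppression of miR-122 activity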
Starred values were filed as active, the others as inactive. This is one part of a sample in which hits are shown more often than they occur.

How did O=C1NC(=O)N(CCC2=CCCCC2)C(=O)/C1=C\c1cccs1 do in these assays?
miR122 inh: 32.7*

How did O=P(Nc1ccccc1)(Nc1ccccc1)Oc1ccc(Cl)cc1 do in these assays?
miR122 inh: -321.9

Results for Cc1ccc(C(=O)Nc2ccc(Cl)cc2C(=O)c2ccccc2)cc1 ?
miR122 inh: -114.5

Results for COc1ccc(-c2ccc3c(c2)CN(C(=S)NCCc2ccccc2)Cc2cnnn2-3)cc1 ?
miR122 inh: -119.1

What do the screens show for `C[C@@H]1O[C@@H](O[C@H]2C[C@@H](O)[C@]3(CO)[C@H]4[C@H](O)C[C@]5(C)[C@@H](C6COC(=O)C6)CC[C@]5(O)[C@@H]4CC[C@]3(O)C2)[C@H](O)[C@H](O)[C@H]1O` (stereo partly drawn)?
miR122 inh: -113.6

How did CC(=O)OC1(Cc2ccccc2)CN2CCC1c1ccccc12 (stereo not drawn) do in these assays?
miR122 inh: 35.9*
